Results taken from PubChem BioAssay AID2685 (National Center for Advancing Translational Sciences (NCATS), 2010).
About 2,100 (0.66%) of roughly 320,000 compounds were called active. Not shown: some 53% with an inconclusive outcome. Calls come from the whole dose curve; as a rule, active = well fitted inhibition curve with a large enough effect in the signal ratio, with a control signal flat (not every such curve was filed as active); inconclusive = small, poorly fitted or top-dose-only effect, or effect the other way, or a change in a side signal; inactive = flat fitted curve, though single readings scatter; the % refers to the signal ratio. For the sample, actives were picked, then their nearest neighbours and some compounds at random.

Assay: qHTS Assay for Lipid Storage Modulators in Drosophila S3 Cells;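 for cell number change: cells counted by Cell Tracker Red CMTPX staining in the red channel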; for lipid storage change, negative = inhibition: % is set by controls: 0 for no effect and ±100 for the full control effect
Conditions: BODIPY lipid droplet fluorescence, 18-24 h, cells fed with added oleic acid; cell number change: measured here: cell count max response; series mostly up to 46.1 µM; lipid storage change, negative = inhibition: at the top concentration
Procedure, shortened: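 Drosophila S3 cells loaded with oleic acid (400 uM, as added) and compounds at several concentrations; lipid droplets imaged by 488-nm laser-scanning cytometry, 500–530 nm intensity and object ratio to cell channel. Percent activity normalized to 20 uM Triacsin C.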
Potency is the fitted concentration of half-maximal effect.

Compound	lipid storage change, negative = inhibition	cell number change	Potency	outcome
Brc1cccc(-c2nnc(-c3ccccc3)o2)c1	–	1.68%	–	inactive
COc1ccccc1N1CCN(C(c2cccs2)c2nnnn2C2CCCC2)CC1 (configuration not stated)	–	-7.64%	–	inactive
Cc1ccc(C(=O)NNC(=O)c2ccncc2)cc1C	–	12.2%	–	inactive
CCN(CC)CCC(c1ccc(N(C)C)cc1)c1c(OC)cc(OC)c2c(-c3ccccc3)cc(=O)oc12 (configuration not stated)	6.17% (inactive)	-6.71%	–	–
COc1cc(CN2CCSCC2)cc(OC)c1OC	6.26% (inactive)	-0.391%	–	–
CN1CCN(S(=O)(=O)c2cccc(C(=O)Nc3cc(C(F)(F)F)ccc3N3CCCC3)c2)CC1	–	1.88%	–	inactive
Cc1nn(Cc2ccc(C(=O)n3cccn3)o2)c(C)c1Br	0.611% (inactive)	-2.33%	–	–
CCOC(=O)CC(/C(C)=N\O)c1ccccc1 (configuration not stated)	2.03% (inactive)	-0.923%	–	–
CC1Cc2cc(/C(O)=C3/C(=O)C(=O)N(CC4CCCO4)C3c3ccco3)ccc2O1 (configuration not stated)	8.54% (inactive)	9.06%	–	–
Nc1ccc(S(=O)(=O)c2ccc(N)c(N)c2)cc1	1.95% (inactive)	15.7%	–	–
COc1ccc(NC(=O)c2ccccc2N2C(=O)C3C4C=CC(C5CC45)C3C2=O)c(OC)c1 (configuration not stated)	–	-15.3%	–	inactive
O=C(O)c1ccc(COc2ccc(Cl)cc2)o1	–	-10.6%	25.9 µM (active)	–
CCc1cc[n+](C2=C([O-])c3ccccc3C(=O)/C2=N\S(=O)(=O)c2cccs2)cc1	–	2.59%	1.84 µM (active)	–
CCOC(=O)C1CCCCN1Cc1ccc(C(F)(F)F)cc1 (configuration not stated)	–	-25.6%	6.51 µM (active)	–
COc1cccc2sc(NNC(=O)COc3ccccc3)nc12	-1.29% [at 9.22 µM] (inactive)	5.71%	–	–
CN(C(=O)c1ccc(NC(=O)C2CC=CCC2C(=O)O)cc1)c1ccccc1 (configuration not stated)	–	2.31%	–	inactive
O=C(CSc1ncnc2nc[nH]c12)c1ccc(Cl)cc1	4.43% (inactive)	-11.7%	–	–
C=CCn1c(SCC(=O)O)nnc1-c1ccc(C(C)(C)C)cc1	-0.438% (inactive)	5.05%	–	–
O=C(Nc1ccccc1[N+](=O)[O-])C1(c2ccccc2)CCOCC1	–	-9.86%	–	inactive
COc1ccc(S(=O)(=O)N2CCCCC2)cc1NCC(=O)Nc1ccc(C)cc1	11.5% (inactive)	-1.26%	–	–
O=C1Nc2ccc(S(=O)(=O)N3CCCC3C(=O)O)c3cccc1c23 (configuration not stated)	-0.439% (inactive)	2.18%	–	–
COc1ccccc1C(CNC(=O)c1cc(C)nc2ccccc12)N(C)C (configuration not stated)	–	9.21%	–	inactive

Compound	lipid storage change, negative = inhibition	cell number change	Potency	outcome
Cc1cccc(C)c1NC(=O)CS(=O)CC(=O)NCC1OCCc2ccccc21 (configuration not stated)	-1.05% (inactive)	9.92%	–	–
O=C(O)CCCCN1C(=O)/C(=C\c2ccc(OCc3ccccc3)c(OCc3ccccc3)c2)SC1=S	-12.4% (inactive)	-10.9%	–	–
C=CCNC(=O)c1ccc(N(Cc2ccccc2)S(C)(=O)=O)cc1	–	-6.36%	–	inactive
C/C(=N/NC(=O)c1ccncc1)c1ccccc1	27.6% (inactive)	-7.04%	–	–
COc1ccc(C(C(=O)NC2CCCC2)N(Cc2cccnc2)C(=O)Cc2cccs2)c(OC)c1 (configuration not stated)	–	-10.9%	7.31 µM (active)	–
CCCC1(C(=O)OC)NC(c2ccco2)C2C(=O)N(c3ccc(C)cc3)C(=O)C21 (configuration not stated)	0.487% (inactive)	3.89%	–	–
CCNc1nc(N)nc(-c2cc(Cl)ccc2OC)n1	–	-11.6%	3.66 µM (active)	–
O=C(COC(=O)c1ccccc1Nc1ccccc1)NCc1ccccc1Cl	–	-4.27%	–	inactive
CC(C)(C)c1nc(CN2CCCCC2)cc(CN2CCCCC2)c1O	–	-1.12%	20.6 µM (active)	–
O=C(Nc1ccccc1)Nc1nnc(Cc2ccc(F)cc2)s1	–	14%	0.103 µM (active)	–
O=C(NN(CC(O)COc1ccccc1)CC(O)COc1ccccc1)c1ccccc1 (configuration not stated)	–	-5.14%	–	inactive
CC(=O)N1N=C(c2ccncc2)OC12CCCC2	–	-12.2%	16.4 µM (active)	–
COc1cccc(Oc2cc(Cl)nc(N)n2)c1	0.532% (inactive)	-10.3%	–	–
CCOC(=O)C1=C(C)OC(N)=C(C#N)C1c1ccccc1 (configuration not stated)	8.87% [at 9.22 µM] (inactive)	2.6%	–	–
CN(CC(=O)Nc1cccc(F)c1)C(=O)c1cccc2ccccc12	–	-19.1%	5.8 µM (active)	–
O=C(NCCCn1ccnc1)c1ccc2ccccc2c1	20% (inactive)	–	–	–
CCOC(=O)c1ccc(NC(=O)c2nc[nH]c2C(=O)N[C@@H](CC(C)C)C(=O)OC(C)(C)C)cc1	-1.73% (inactive)	-3.92%	–	–
CCOC(=O)C1=NN(c2cccc(Cl)c2)C2=NC(C)=C(C(=O)OC)C(c3cccs3)N12 (configuration not stated)	-3.04% (inactive)	-18.3%	–	–
CNC(=O)c1ccc(NC(=O)Cc2ccc(S(=O)(=O)N3CCOCC3)s2)cc1	–	–	–	inactive
Cc1cccc(NC(=O)c2cc(Cl)ccc2[N+](=O)[O-])c1	4.85% (inactive)	–	–	–
COCCNC(=O)CN(Cc1ccc(Cl)cc1)S(C)(=O)=O	–	-6.66%	23.1 µM (active)	–
C=C1CCC[C@]2(C)C[C@H]3OC(=O)C(CN4CCOCC4)[C@H]3C[C@@H]12 (some centres not stated)	–	-15.3%	8.2 µM (active)	–

Compound	lipid storage change, negative = inhibition	cell number change	Potency	outcome
O=C(CCC(=O)NNC(=O)COc1ccc(Br)cc1)NCc1ccccc1	-19.6% (inactive)	6.5%	–	–
O=C(COC(=O)CC12CC3CC(CC(Br)(C3)C1)C2)NC(=O)NCc1ccco1	-0.115% (inactive)	-9.1%	–	–
Cc1ccccc1NC(=O)c1sc(Cl)nc1C	11.6% (inactive)	–	–	–
CCCOC(=O)CCCC[C@H]1SC[C@@H](NC(=O)OC)[C@H]1NC(=O)OC	3.15% (inactive)	5.48%	–	–
CC(=O)N1N=C(c2ccncc2)OC12CCCCCC2	5.71% (inactive)	5.48%	–	–
Cc1ccccc1NC(=O)CCC(=O)OCCCC(F)(F)C(F)(F)F	–	12.7%	–	inactive
CC1CCc2nn(CC(=O)NCc3ccco3)cc2C1 (configuration not stated)	8.35% (inactive)	-0.142%	–	–
CCCC1(c2ccccc2)NC(=O)N(CC(=O)c2[nH]c(C)c(C(=O)OCC)c2C)C1=O (configuration not stated)	–	-26.5%	8.2 µM (active)	–
O=C(NCc1ccncc1)NC1CCCCC1	15.1% (inactive)	5.51%	–	–
CCCCCCCCCCCCS[C@H]1CS(=O)(=O)C[C@@H]1O	-11.5% (inactive)	-8.76%	–	–
CCN(CC)c1ccc(/C=C(\C#N)C(N)=S)cc1	-22% (inactive)	-2.75%	–	–
CS(=O)(=O)N(C(=O)NC(=O)NC12CC3CC(CC(C3)C1)C2)C1CCCCC1	–	9.2%	–	inactive
NC(=O)c1nsc(C(=O)N(CC(=O)NC2CCCC2)c2ccc(F)c(Cl)c2)c1N	–	-7.14%	0.116 µM (active)	–
O=C1C2CC=C(Cl)CC2C(=O)N1CCC[n+]1cccc2ccccc21 (configuration not stated)	16.7% (inactive)	-1.42%	–	–
O=C(NCCCO)c1ccc2[nH]c3ccccc3c2c1	26.1% (inactive)	-15.6%	–	–
COCCn1c(SCC(=O)Nc2ccc3c(c2)OCCO3)nnc1C(C)C	14% (inactive)	15.8%	–	–
COc1ccc2nc(NNC(=O)c3cc(=O)c4ccccc4o3)sc2c1	–	1.29%	5.17 µM (active)	–
CCOC(=O)N1CCN(CC(O)COc2ccccc2C(C)CC)CC1 (configuration not stated)	–	1.1%	3.66 µM (active)	–
COc1ccc(N(Cc2cc3ccc(C)cc3[nH]c2=O)C(=O)c2ccco2)cc1	–	1.12%	–	inactive
FC(F)(F)c1nnc(-c2ccccc2)nc1N1CCOCC1	–	–	–	inactive
O=C(NC(Cc1ccccc1)C(=O)O)/C(=C\c1ccc(Cl)cc1)NC(=O)c1ccco1 (configuration not stated)	–	–	0.0411 µM (active)	–
O=C(NCC(F)(F)F)Nc1nnc(C(F)(F)F)s1	0.908% (inactive)	0.475%	–	–

Compound	lipid storage change, negative = inhibition	cell number change	Potency	outcome
O=C1NC(=O)N(Cc2ccccc2)C1=O	–	-0.926%	–	inactive
COc1ccc(N(CC(=O)NCc2ccco2)S(=O)(=O)c2ccccc2)cc1	–	3.25%	–	inactive
COc1ccc(CCNC(=O)Cn2cccc2C(=O)c2ccccc2)c(OC)c1	2.64% (inactive)	6.75%	–	–
O=C(CCN1CCCCC1)Nc1ccccc1	–	-23.3%	–	inactive
Cc1ccc(C(=O)N2CCN(c3ccc(NC(=O)c4ccc5c(c4)OCCO5)cc3)CC2)cc1	0.0275% (inactive)	–	–	–
Cc1ccc(SCC(=O)OCC(=O)NC(C)c2ccc(Br)cc2)cc1 (configuration not stated)	–	-2.31%	–	inactive
NC(=O)N/N=C(/CCCCCC/C(=N\NC(N)=O)c1ccccc1)c1ccccc1	-11.9% (inactive)	2.15%	–	–
CC(=O)Oc1ccc2nc(-c3cccs3)oc(=O)c2c1	13% (inactive)	-22.5%	–	–
COCc1c(C(=O)N/N=C/c2cccc3ccccc23)nnn1-c1nonc1N	–	13.5%	–	inactive
O=C(CS(=O)(=O)Cc1ccccc1)NCc1ccco1	-0.383% (inactive)	-5.74%	–	–
Cc1nnc(NC(=O)c2ccccc2Br)s1	0.131% (inactive)	8.15%	–	–
O=C(CN1C(=O)c2ccccc2C1=O)Nc1ccccc1C(=O)NC1CCCCCC1	–	2.31%	–	inactive
CC(=O)C(Sc1nnnn1-c1ccc(O)cc1)c1ccccc1 (configuration not stated)	5.34% (inactive)	5.67%	–	–
CC(=O)Nc1sc(NC(=O)c2ccc([N+](=O)[O-])cc2)nc1-c1cccs1	–	7.62%	–	inactive
CCNc1nc(NCC)n2c(SCC(=O)O)nnc2n1	–	-12%	29.1 µM (active)	–
O=C(CC1SC(=Nc2ccc(OC(F)F)cc2)N(CCC2=CCCCC2)C1=O)Nc1ccccc1F (configuration not stated)	–	-16.7%	–	inactive
Cc1ccc2c(COC(=O)c3ccccc3Br)cc(=O)oc2c1	–	8.73%	–	inactive
CCN(CC)c1ccc(C=C2C(=O)OC(c3ccccc3)OC2=O)cc1 (configuration not stated)	7.24% (inactive)	18.7%	–	–
Cc1ccc(NC(=O)CCSCCC(=O)Nc2ccc(C)c(C)c2)cc1C	1.97% (inactive)	-13.5%	–	–
Cc1ccccc1NC(=O)COC(=O)c1ccc(S(C)(=O)=O)c([N+](=O)[O-])c1	–	-15.7%	25.9 µM (active)	–
Cc1ccc(C(O)P(=O)(OC2CCCCC2)OC2CCCCC2)cc1 (configuration not stated)	-12.5% (inactive)	22.2%	–	–
